Source: ChEMBL document CHEMBL1961873, “Compounds: GSK PKIS; Assays: Nanosyn kinase panel” (2012)

What was measured:
[1] = biological target: Serine/threonine-protein kinase 26 (Homo sapiens) (UniProt Q9P289); settings: at 1 µM;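 further: mean inhibition of MST4 kinase activity, reported from the GSK PKIS inhibitor-set screening panel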
[2] = biological target: Serine/threonine-protein kinase PAK 1 (Homo sapiens) (UniProt Q13153); settings: at 0.1 µM
[3] = biological target: Serine/threonine-protein kinase PAK 1 (Homo sapiens) (UniProt Q13153); settings: at 1 µM
[4] = biological target: Serine/threonine-protein kinase PAK 2 (Homo sapiens) (UniProt Q13177); settings: at 0.1 µM
Sequence of Serine/threonine-protein kinase PAK 2 (Homo sapiens) (Q13177 whole entry): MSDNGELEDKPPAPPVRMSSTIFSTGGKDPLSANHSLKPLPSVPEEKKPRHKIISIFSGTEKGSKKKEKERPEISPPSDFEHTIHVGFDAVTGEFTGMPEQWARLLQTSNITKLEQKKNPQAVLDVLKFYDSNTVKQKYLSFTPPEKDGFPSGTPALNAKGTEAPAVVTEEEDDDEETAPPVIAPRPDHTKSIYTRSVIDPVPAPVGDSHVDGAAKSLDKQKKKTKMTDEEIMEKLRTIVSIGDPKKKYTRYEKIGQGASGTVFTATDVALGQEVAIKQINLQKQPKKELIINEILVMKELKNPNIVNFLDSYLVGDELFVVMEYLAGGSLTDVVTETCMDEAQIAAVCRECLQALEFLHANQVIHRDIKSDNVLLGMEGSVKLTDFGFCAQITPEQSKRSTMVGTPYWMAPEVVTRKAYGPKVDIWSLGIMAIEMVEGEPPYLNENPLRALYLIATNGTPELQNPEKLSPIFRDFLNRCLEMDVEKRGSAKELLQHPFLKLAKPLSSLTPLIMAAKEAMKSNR

[5] = biological target: Serine/threonine-protein kinase PAK 2 (Homo sapiens) (UniProt Q13177); settings: at 1 µM
[6] = biological target: Serine/threonine-protein kinase PAK 3 (Homo sapiens) (UniProt O75914); settings: at 0.1 µM
Sequence of Serine/threonine-protein kinase PAK 3 (Homo sapiens) (O75914 whole entry, looked up): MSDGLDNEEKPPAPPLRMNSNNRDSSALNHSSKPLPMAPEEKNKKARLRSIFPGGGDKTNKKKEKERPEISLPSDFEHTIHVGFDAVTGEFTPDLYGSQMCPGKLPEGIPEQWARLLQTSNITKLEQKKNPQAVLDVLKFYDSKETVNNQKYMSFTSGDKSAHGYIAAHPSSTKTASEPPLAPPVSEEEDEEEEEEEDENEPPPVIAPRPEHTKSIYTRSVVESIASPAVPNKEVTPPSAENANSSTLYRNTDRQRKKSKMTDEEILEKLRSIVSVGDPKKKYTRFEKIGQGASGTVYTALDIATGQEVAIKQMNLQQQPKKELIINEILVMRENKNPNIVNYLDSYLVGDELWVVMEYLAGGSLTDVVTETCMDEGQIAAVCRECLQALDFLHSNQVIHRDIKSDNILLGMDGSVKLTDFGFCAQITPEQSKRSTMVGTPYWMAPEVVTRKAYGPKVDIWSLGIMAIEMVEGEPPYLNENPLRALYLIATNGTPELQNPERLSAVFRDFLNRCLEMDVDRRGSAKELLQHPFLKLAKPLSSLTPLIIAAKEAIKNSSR

[7] = biological target: Serine/threonine-protein kinase PAK 3 (Homo sapiens) (UniProt O75914); settings: at 1 µM
[8] = biological target: Serine/threonine-protein kinase PAK 5 (Homo sapiens) (UniProt Q9P286); settings: at 0.1 µM
Sequence of Serine/threonine-protein kinase PAK 5 (Homo sapiens) (Q9P286 whole entry, looked up): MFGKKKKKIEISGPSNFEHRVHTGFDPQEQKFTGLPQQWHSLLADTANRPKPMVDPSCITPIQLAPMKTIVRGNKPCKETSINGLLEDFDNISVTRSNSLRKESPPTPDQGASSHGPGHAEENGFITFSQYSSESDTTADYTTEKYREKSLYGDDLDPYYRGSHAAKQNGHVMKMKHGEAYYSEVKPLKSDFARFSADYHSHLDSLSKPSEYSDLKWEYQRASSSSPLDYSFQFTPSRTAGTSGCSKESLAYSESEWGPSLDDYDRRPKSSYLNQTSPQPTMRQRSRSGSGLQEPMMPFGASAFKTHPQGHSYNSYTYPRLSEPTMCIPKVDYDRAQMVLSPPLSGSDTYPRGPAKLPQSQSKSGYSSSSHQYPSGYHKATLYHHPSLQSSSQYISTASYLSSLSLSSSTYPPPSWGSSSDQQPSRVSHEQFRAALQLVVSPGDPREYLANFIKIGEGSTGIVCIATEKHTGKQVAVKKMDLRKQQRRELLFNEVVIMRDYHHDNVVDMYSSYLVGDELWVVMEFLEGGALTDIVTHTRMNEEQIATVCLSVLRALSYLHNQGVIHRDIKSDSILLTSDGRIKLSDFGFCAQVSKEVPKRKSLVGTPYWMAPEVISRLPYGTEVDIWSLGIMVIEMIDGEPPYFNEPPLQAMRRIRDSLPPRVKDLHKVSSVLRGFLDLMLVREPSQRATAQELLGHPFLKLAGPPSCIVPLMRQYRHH

[9] = biological target: Serine/threonine-protein kinase PAK 5 (Homo sapiens) (UniProt Q9P286); settings: at 1 µM
[10] = biological target: Serine/threonine-protein kinase PAK 6 (Homo sapiens) (UniProt Q9NQU5); settings: at 0.1 µM
Sequence of Serine/threonine-protein kinase PAK 6 (Homo sapiens) (Q9NQU5 whole entry, looked up): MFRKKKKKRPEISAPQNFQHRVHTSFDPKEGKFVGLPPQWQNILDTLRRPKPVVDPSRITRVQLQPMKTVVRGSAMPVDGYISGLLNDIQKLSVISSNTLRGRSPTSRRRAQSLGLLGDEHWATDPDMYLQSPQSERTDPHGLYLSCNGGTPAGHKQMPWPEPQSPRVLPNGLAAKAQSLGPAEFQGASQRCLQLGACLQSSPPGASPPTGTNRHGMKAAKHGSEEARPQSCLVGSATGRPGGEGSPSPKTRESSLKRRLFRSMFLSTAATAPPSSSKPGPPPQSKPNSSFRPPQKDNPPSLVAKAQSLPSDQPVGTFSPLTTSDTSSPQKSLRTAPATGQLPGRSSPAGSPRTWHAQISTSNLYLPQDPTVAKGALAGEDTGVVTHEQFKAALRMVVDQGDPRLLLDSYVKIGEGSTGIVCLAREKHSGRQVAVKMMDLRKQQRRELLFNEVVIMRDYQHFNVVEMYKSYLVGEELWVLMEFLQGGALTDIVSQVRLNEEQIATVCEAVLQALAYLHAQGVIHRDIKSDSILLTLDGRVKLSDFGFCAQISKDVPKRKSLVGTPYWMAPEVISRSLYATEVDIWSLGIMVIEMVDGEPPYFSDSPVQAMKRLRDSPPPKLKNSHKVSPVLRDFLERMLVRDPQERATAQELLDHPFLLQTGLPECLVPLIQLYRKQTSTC

[11] = biological target: Serine/threonine-protein kinase PAK 6 (Homo sapiens) (UniProt Q9NQU5); settings: at 1 µM
[12] = test system: Tyrosine-protein kinase ABL1 (Homo sapiens), P00519 [E255K]; settings: at 0.1 µM
[13] = test system: Tyrosine-protein kinase ABL1 (Homo sapiens), P00519 [E255K]; settings: at 1 µM
[14] = test system: Tyrosine-protein kinase ABL1 (Homo sapiens), P00519 [H396P]; settings: at 0.1 µM
[15] = test system: Tyrosine-protein kinase ABL1 (Homo sapiens), P00519 [H396P]; settings: at 1 µM
[16] = test system: Tyrosine-protein kinase ABL1 (Homo sapiens), P00519 [M351T]; settings: at 0.1 µM
[17] = test system: Tyrosine-protein kinase ABL1 (Homo sapiens), P00519 [M351T]; settings: at 1 µM
[18] = test system: Tyrosine-protein kinase ABL1 (Homo sapiens), P00519 [Q252H]; settings: at 0.1 µM
[19] = test system: Tyrosine-protein kinase ABL1 (Homo sapiens), P00519 [Q252H]; settings: at 1 µM
[20] = test system: Tyrosine-protein kinase ABL1 (Homo sapiens), P00519 [T315I]; settings: at 0.1 µM

Sequence of Serine/threonine-protein kinase PAK 1 (Homo sapiens) (Q13153 whole entry): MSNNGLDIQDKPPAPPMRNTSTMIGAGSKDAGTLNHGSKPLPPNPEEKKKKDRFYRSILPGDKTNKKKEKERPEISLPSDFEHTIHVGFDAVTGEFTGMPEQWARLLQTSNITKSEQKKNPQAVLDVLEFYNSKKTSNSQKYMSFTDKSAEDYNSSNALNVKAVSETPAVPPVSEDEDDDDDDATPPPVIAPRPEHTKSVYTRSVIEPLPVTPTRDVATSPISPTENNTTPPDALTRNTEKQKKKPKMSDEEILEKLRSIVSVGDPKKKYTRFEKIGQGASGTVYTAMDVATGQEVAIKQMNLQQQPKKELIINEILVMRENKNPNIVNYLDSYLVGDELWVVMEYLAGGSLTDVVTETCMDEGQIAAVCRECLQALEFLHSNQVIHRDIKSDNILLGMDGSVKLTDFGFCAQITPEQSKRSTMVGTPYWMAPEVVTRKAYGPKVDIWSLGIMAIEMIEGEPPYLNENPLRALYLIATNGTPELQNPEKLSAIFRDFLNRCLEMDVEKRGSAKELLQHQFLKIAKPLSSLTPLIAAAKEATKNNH
Sequence of Serine/threonine-protein kinase 26 (Homo sapiens) (Q9P289 2-416 limits assumed): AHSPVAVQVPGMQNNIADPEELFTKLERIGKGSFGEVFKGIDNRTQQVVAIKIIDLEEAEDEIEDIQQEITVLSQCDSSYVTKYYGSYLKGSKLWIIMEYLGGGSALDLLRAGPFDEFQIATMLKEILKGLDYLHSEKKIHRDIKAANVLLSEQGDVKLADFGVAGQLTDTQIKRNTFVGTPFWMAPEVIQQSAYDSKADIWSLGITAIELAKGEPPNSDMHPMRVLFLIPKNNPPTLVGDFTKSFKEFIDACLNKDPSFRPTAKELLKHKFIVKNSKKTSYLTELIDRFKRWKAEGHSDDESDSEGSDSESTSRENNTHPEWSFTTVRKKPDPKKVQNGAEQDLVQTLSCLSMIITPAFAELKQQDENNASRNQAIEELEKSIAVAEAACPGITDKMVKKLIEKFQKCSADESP

| Structure (SMILES) | inhibition [1] [%] | inhibition [2] [%] | inhibition [3] [%] | inhibition [4] [%] | inhibition [5] [%] | inhibition [6] [%] | inhibition [7] [%] | inhibition [8] [%] | inhibition [9] [%] | inhibition [10] [%] | inhibition [11] [%] | inhibition [12] [%] | inhibition [13] [%] | inhibition [14] [%] | inhibition [15] [%] | inhibition [16] [%] | inhibition [17] [%] | inhibition [18] [%] | inhibition [19] [%] | inhibition [20] [%] |
| --- | --- | --- | --- | --- | --- | --- | --- | --- | --- | --- | --- | --- | --- | --- | --- | --- | --- | --- | --- | --- |
| N#Cc1cccc(Nc2ncc(-c3ccccc3)o2)c1 | -0.74 | -2.44 | -0.39 | 0.33 | -0.77 | 2.61 | 2.5 | -5.2 | 1 | 3.79 | -3.46 | 1.93 | 13.5 | 4.61 | 26.9 | 2.88 | 27.1 | 3.25 | 21.2 | 2.21 |
| COc1ccc(Nc2ncc(-c3ccccc3)o2)cc1OC | -5.3 | 0.24 | 1.35 | 0.18 | 0.91 | -0.05 | 0.75 | -8.21 | -5.61 | 8.32 | -2.99 | 4.59 | 32.7 | 10.7 | 53.6 | 10.2 | 56.2 | 7.95 | 44.7 | 1.08 |
| COc1ccc(-c2nn3ncccc3c2-c2ccnc(Nc3ccc(F)c(F)c3)n2)cc1 | 0.76 | 3.1 | 5.49 | 1.93 | 0.93 | 2.36 | 5.12 | 3.31 | 0.77 | 5.78 | -1.89 | 3.61 | 10.3 | 4.57 | 22.8 | 17 | 58.1 | 12.2 | 47.4 | 5.18 |
| O=C(Nc1n[nH]c2nnc(-c3cccnc3)cc12)C1CC1 | 1.72 | -0.56 | 2.67 | -0.8 | -0.23 | -0.23 | 0.64 | -4.39 | -1.42 | -7.92 | -4.92 | -1.11 | 1.39 | 0.14 | 3.4 | 2.2 | 3.78 | 0.59 | 2.57 | -0.5 |
| CNC(=O)c1cncc(/C=C/c2ccccc2C)c1 | 2.47 | 4.67 | 7.54 | 2.06 | 2.02 | 4.95 | 5.93 | 15.4 | 4.8 | -2.91 | 12 | 4.47 | 16.5 | 6.03 | 28.8 | 6.13 | 22.7 | 5.28 | 19.3 | 1.47 |
